Source: PubChem BioAssay (EPA / NIEHS)
Results filed as inconclusive are left out. The source made the active and inactive calls. Rule for the calls: active = hit-call score of the fitted dose curve at least 0.9, where 1 is the maximum; inconclusive = response in the unintended direction; inactive = score below 0.9.

The compounds below were run against human Retinoic Acid Receptor gamma (RARg), RARG (gene 5916) (UniProt P13631) (assay: ATG_RARg_TRANS: Attagene TRANS-FACTORIAL HepG2 Assay for human Retinoic Acid Receptor gamma (RARg) (AID 2283009)).
How it was run: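 HepG2 transiently transfected with GAL4-UAS reporter units and chimeric NR-Gal4 constructs; 24 h compound exposure. Reporter mRNA quantified by RT-PCR, FAM labeling, HpaI digestion and capillary electrophoresis; gain-of-signal versus DMSO.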

Chain of human Retinoic Acid Receptor gamma (RARg), RARG (gene 5916) (P13631 whole entry, looked up, the tested form may be a part): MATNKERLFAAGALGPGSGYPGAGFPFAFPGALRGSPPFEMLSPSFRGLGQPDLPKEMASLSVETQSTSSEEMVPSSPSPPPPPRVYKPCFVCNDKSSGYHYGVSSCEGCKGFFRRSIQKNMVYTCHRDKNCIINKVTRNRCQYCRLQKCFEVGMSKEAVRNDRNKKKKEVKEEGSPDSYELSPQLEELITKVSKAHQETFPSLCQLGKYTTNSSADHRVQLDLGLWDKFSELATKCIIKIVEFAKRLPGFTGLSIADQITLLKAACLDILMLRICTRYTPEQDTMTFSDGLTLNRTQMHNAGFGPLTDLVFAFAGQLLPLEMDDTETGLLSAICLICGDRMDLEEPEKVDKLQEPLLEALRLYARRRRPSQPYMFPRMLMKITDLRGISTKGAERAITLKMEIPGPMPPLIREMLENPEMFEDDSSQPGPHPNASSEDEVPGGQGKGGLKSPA

outcome, inactive:
Nc1ccc(N)c2c1C(=O)c1ccccc1C2=O
IC(I)I
CCCCCC(C=O)=Cc1ccccc1
O=C(O)c1ccc(O)cc1
C[C@H]1O[C@@H](O[C@H]2[C@@H](O)C[C@H](O[C@H]3[C@@H](O)C[C@H](O[C@H]4CC[C@@]5(C)[C@H](CC[C@@H]6[C@@H]5C[C@@H](O)[C@]5(C)[C@@H](C7=CC(=O)OC7)CC[C@]65O)C4)O[C@@H]3C)O[C@@H]2C)C[C@H](O)[C@@H]1O
CCCCC(CC)COC(C)=O (stereo not drawn)
CCCCCCC(O)CCCCCCCCCCC(=O)O (stereo not drawn)
CCCCN(CCCC)C(=O)N(CCCC)CCCC
CCC(C)c1cc([N+](=O)[O-])cc([N+](=O)[O-])c1OC(=O)OC(C)C (stereo not drawn)
COc1cc(Cl)c(OC)cc1N
C[Si]1(C)O[Si](C)(C)O[Si](C)(C)O1
O=C1OC2(c3ccccc31)c1ccc(O)c(Br)c1Oc1c2ccc(O)c1Br
NCCNc1cccc2ccccc12
CCCCCCCCCCCCS(=O)(=O)Cl
Cc1ccc(S(=O)(=O)Oc2ccc(N=Nc3ccc(-c4ccc(N=Nc5c(O)ccc6cc(S(=O)(=O)O)cc(S(=O)(=O)O)c56)c(C)c4)cc3C)cc2)cc1

These compounds were tested against human RAR-related Orphan Receptor beta (RORb), RORB (gene 6096) (UniProt Q92753) (assay: ATG_RORb_TRANS: Attagene TRANS-FACTORIAL HepG2 Assay for human RAR-related Orphan Receptor beta (RORb) (AID 2283010)).
How it was run: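 HepG2 cells transiently transfected with GAL4-UAS reporter units expressing chimeric NR-Gal4 protein; reporter mRNA measured 24 h after dosing by RT-PCR, 6-FAM labelling and capillary electrophoresis. Gain-of-signal fitted relative to DMSO baseline.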

Chain of human RAR-related Orphan Receptor beta (RORb), RORB (gene 6096) (Q92753 whole entry, looked up, the tested form may be a part): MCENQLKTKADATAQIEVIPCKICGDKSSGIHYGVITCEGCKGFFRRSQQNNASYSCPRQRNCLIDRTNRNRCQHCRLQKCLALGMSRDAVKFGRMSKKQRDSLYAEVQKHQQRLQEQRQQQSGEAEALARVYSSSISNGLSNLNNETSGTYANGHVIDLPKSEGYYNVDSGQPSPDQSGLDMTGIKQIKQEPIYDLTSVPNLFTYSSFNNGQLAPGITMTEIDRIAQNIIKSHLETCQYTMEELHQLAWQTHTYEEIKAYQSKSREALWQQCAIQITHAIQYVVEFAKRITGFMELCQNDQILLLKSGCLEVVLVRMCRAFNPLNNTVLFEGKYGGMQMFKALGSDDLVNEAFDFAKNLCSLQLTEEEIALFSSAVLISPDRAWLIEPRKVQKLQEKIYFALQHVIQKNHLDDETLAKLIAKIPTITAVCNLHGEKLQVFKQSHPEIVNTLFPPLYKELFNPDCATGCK

outcome, inactive:
Cc1ncc([N+](=O)[O-])n1CCO
Nc1ccc(N)c2c1C(=O)c1ccccc1C2=O
IC(I)I
O=C1OC(=O)c2c(Cl)c(Cl)c(Cl)c(Cl)c21
O=CN1CCOCC1
COc1ccc(OC)c(N=Nc2c(O)ccc3ccccc23)c1
O=C(O)c1ccc(O)cc1
C[C@H]1O[C@@H](O[C@H]2[C@@H](O)C[C@H](O[C@H]3[C@@H](O)C[C@H](O[C@H]4CC[C@@]5(C)[C@H](CC[C@@H]6[C@@H]5C[C@@H](O)[C@]5(C)[C@@H](C7=CC(=O)OC7)CC[C@]65O)C4)O[C@@H]3C)O[C@@H]2C)C[C@H](O)[C@@H]1O
CCC(C)c1cc([N+](=O)[O-])cc([N+](=O)[O-])c1OC(=O)OC(C)C (stereo not drawn)
C[Si]1(C)O[Si](C)(C)O[Si](C)(C)O1
O=C1OC2(c3ccccc31)c1ccc(O)c(Br)c1Oc1c2ccc(O)c1Br
Nc1ccc2cc(S(=O)(=O)O)cc(O)c2c1N=Nc1ccccc1C(F)(F)F
C=Cc1ccncc1
CCCCCCCC/C=C\CCCCCCCC(=O)OCC
NCCNc1cccc2ccccc12
CCCCCCCCCCCCS(=O)(=O)Cl
Cc1ccc(S(=O)(=O)Oc2ccc(N=Nc3ccc(-c4ccc(N=Nc5c(O)ccc6cc(S(=O)(=O)O)cc(S(=O)(=O)O)c56)c(C)c4)cc3C)cc2)cc1
CN(C)C(=S)SC(=S)N(C)C
